Test results as given in ChEMBL document CHEMBL3988442, “University of Dundee, Small-Polar-MMV Screening Library” (2021).

Legend:
[1] = target: T1, Aspartate--tRNA(Asp/Asn) ligase (Mycobacterium tuberculosis (strain ATCC 25618 / H37Rv)) (UniProt P9WFW3); experiment: Assay for Asp RNA synthetase-1 from Mycobacterium tuberculosis; type: functional; set-up: scale not given: direction of the effect not stated beside the values; conditions: 30 µM; also: in the data most compounds retested in dose-response had high values
T1 sequence (whole entry): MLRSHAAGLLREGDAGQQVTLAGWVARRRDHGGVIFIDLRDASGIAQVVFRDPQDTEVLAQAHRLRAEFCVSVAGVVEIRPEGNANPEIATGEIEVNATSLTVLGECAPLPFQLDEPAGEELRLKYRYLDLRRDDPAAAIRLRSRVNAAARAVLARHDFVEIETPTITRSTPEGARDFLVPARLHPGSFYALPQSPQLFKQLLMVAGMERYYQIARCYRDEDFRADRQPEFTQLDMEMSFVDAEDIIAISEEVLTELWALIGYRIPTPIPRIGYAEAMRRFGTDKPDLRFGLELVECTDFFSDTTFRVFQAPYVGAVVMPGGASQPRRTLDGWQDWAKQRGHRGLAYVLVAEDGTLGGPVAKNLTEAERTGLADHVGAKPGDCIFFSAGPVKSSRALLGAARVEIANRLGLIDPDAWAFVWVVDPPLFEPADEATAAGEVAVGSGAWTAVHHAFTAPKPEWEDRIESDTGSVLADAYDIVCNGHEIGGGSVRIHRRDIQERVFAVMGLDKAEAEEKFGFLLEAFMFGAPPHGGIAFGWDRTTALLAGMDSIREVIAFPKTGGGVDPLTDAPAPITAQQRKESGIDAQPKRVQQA

[2] = target: Shiga toxin 2 (Escherichia coli O157:H7) (UniProt P09385+P09386); experiment: E. coli 0.157:H7 Shiga Toxin SOP - stx2 screening assay; type: functional; set-up: scale not given: direction of the effect not stated beside the values; conditions: 30 µM

Structure (SMILES)	Percent Effect [1]	Percent Effect [2]
CN(C)c1ncc(-c2cc(C(=O)O)n(CC3CC3)c2)cn1	0.577%	2.77%
O=C(Cn1cc(I)cn1)Nc1cccnc1	1.95%	-36.6%
Cn1nc(C2CCCN(Cc3ccsc3)C2)c2nccnc21 (centres undefined)	-2.96%	-14.3%
CN(C)C1CCN(C(=O)NCc2ccccc2Cn2cncn2)CC1	-2.31%	0.165%
COC(=O)c1cccc(C(=O)N2CCN(c3cccc(C)c3C)CC2)n1	-1.18%	-18.6%
CN(C)c1ccc(CCCNC(=O)Nc2ccc(C#N)cc2)cc1	-1.77%	-44.4%
COc1cc(CN2CC[C@@]3(CCCO3)[C@@H](O)C2)ccc1F	4.99%	3%
CCc1nc(CN2CCCN(C(=O)c3cnc[nH]3)CC2)cs1	-2.77%	-5.89%
CN(Cc1nnc(C2CC2)n1C)C1CCN(Cc2ccc(F)cc2)C1 (centres undefined)	11.8%	9.62%
COc1cccc(CCC2CCCN(C(=O)c3n[nH]c4c3CCC4)C2)c1 (centres undefined)	2.06%	-1.83%
COc1ccc(NC(=O)C2CCOC2)c(N2CCN(C(C)=O)CC2)n1 (centres undefined)	1.42%	-6.14%
NC(=O)CSCC(=O)N1CCc2cc(Cl)cc(Cl)c2C1	12.7%	-44.7%
CC(C)NC(=O)N1CC[C@@H]2CN(Cc3cccc(Cl)c3)S(=O)(=O)[C@@H]2CC1	5.42%	-9.22%
Cc1cnn(CC(C)NCc2ccc(-n3cccn3)cc2)c1 (centres undefined)	-3.68%	-40%
CC(C)N1CCOCC2(CN(Cc3ccco3)CCO2)C1 (centres undefined)	1.82%	5.04%
Cc1nn(C)c(Cl)c1C1CCCN1C(=O)c1cc(Cl)c[nH]1 (centres undefined)	1.85%	16.5%
Cc1ccsc1C(=O)NCCCn1nc2ccccn2c1=O	1.69%	16.8%
CC(=O)Nc1ncc(S(=O)(=O)Nc2ccc(F)cc2F)s1	2.53%	-38.5%
CC(=O)Nc1nc(C(=O)N2CCCC(n3ccnc3)C2)cs1 (centres undefined)	-1.21%	0.121%
Cc1ccc(-n2nnc(C(=O)NS(C)(=O)=O)c2C2CC2)cc1	0.379%	-7.97%
NC(=O)COc1cccc(C(=O)Nc2cnc3n2CCCC3)c1	-0.557%	-2.86%
O=C(Nc1nccs1)N1CCCC(N2CCNC2=O)C1 (centres undefined)	0.977%	-10.1%
O=C(c1coc(COc2cccc(F)c2)n1)N1CC[C@H](O)[C@@H](O)C1	2.06%	11.7%
CC(NC(=O)NCCCN(C)S(C)(=O)=O)c1cccc(Cl)c1 (centres undefined)	1.12%	-9.29%

Structure (SMILES)	Percent Effect [1]	Percent Effect [2]
Cc1nnc(SCC(=O)N2CCC3(CC2)c2ccccc2CC3O)o1 (centres undefined)	4.4%	-18.7%
Cn1ccc(C(=O)NC2CCN(c3ncccn3)CC2)cc1=O	4.84%	24.2%
COCCNC(=O)[C@H]1C[C@@H]2CCN(c3nncs3)C[C@H]2O1	1.82%	-18.8%
Nc1nc(C2CCN(C(=O)c3cncs3)CC2)cs1	-0.134%	-3.12%
Cc1ccc(C(N)c2cccc(S(C)(=O)=O)c2)cc1 (centres undefined)	-0.691%	-0.145%
COc1ccnc(N2CCN(C(=O)CCc3nccs3)CC2)n1	-1.19%	-2.92%
O=C1NCCN1C1CCN(CCc2cccs2)CC1	-0.519%	4.4%
Cc1cnn(CC2CN(CCc3ccncc3)CCO2)c1 (centres undefined)	8.62%	-2.69%
CCc1cc(NCc2ccccc2CN2CCCC2)n2ncnc2n1	7.58%	-25.4%
O=C1N(c2cccc(Cl)c2)Cc2nc(=O)n(Cc3cccc(F)c3)n21	6.56%	-11.3%
Cc1noc(C)c1-c1cnc(CC2CCN(C(=O)c3cc[nH]n3)C2)cn1 (centres undefined)	4.09%	7.65%
CO[C@H]1CCN(c2ncccn2)[C@H]1Cc1ccccc1	1.75%	-19.4%
CC1(C)OCC(CNC(=O)c2cnn(-c3ccc(Cl)cc3)c2N)O1 (centres undefined)	2.4%	47.4%
CN(CC(=O)N1CCC(Oc2ccccc2)CC1)c1cnccn1	0.175%	-7.36%
COCCOCC(=O)Nc1ccc(Br)cc1F	-5.06%	-5.97%
CC(C)c1n[nH]c(C2CN(C(=O)C3=COCC3)CCO2)n1 (centres undefined)	-3.88%	17.2%
O=C(C1CCC1)N1CCN(c2snc3ccccc23)CC1	2.29%	10.4%
CC(C)OCCCNC(=O)CN1CCC(N2CCN(C)C2=O)CC1	-3%	-14.1%
Cc1cc(C)c(OCC(=O)NS(=O)(=O)c2cccnc2)c(C)c1	-4.5%	-1.8%
COc1cc(C)nc(N2CCN(C(=O)COCC(F)(F)F)CC2)n1	-2.06%	-20.7%
Fc1ccc2[nH]c(C3CCCN3CCc3ccccn3)nc2c1 (centres undefined)	7.64%	-16.2%
Cn1cc(CN2CCC3(CC2)CC(c2ccncc2)C(=O)N3)cn1 (centres undefined)	12.5%	-4.24%
O=C(NCCNc1ncccn1)C1CCN(CC(F)(F)F)CC1	2.17%	21.6%
